In PubChem BioAssay (NCI):
The panel holds about 79,000 compounds, 15% with a hit somewhere; the sample as a whole holds those more often. Active and inactive are the calls of the source. Rule as the data show it: active = growth inhibition above about 70%; inactive = the rest.

Columns and labels:
[1] = NCI Yeast Anticancer Drug Screen. Data for the rad50 strain (AID 155);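 also: 0% = growth of vehicle-only cultures of the same strain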; conditions: S. cerevisiae rad50 strain growth inhibition, stronger effect = higher value
How it was run: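 Yeast carrying a defined DNA repair defect were exposed to test compounds, and growth was compared with vehicle-treated controls to give percent inhibition.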

[2] = NCI Yeast Anticancer Drug Screen. Data for the mec2-1 strain (AID 157); conditions: S. cerevisiae mec2-1 strain, stronger effect = higher value
How it was run: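 Strain: mec2-1 (DNA repair/cell cycle alteration). Compound exposure, then growth measured; inhibition expressed relative to vehicle.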

[3] = NCI Yeast Anticancer Drug Screen. Data for the sgs1 mgt1 strain (AID 161);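 also: 0% = growth of cultures given vehicle only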; conditions: S. cerevisiae sgs1 mgt1 strain, stronger effect = higher value
How it was run: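 Genetically altered yeast, compound exposure, growth inhibition relative to vehicle.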

[4] = NCI Yeast Anticancer Drug Screen. Data for the cln2 rad14 strain (AID 165);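 also: 0% = growth equal to vehicle treated cultures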; conditions: S. cerevisiae cln2 rad14 strain, stronger effect = higher value
How it was run: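 Compounds are applied to the cln2 rad14 yeast strain, and growth is then compared with that of vehicle-treated cultures to give inhibition.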

[5] = NCI Yeast Anticancer Drug Screen. Data for the bub3 strain (AID 167); conditions: S. cerevisiae bub3 mutant strain, stronger effect = higher value
How it was run: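 Compounds were applied to a genetically altered yeast strain carrying a cell-cycle control defect. Growth inhibition was scored against vehicle-treated controls.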

[6] = NCI Yeast Anticancer Drug Screen. Data for the mlh1 rad18 strain (AID 175); conditions: S. cerevisiae mlh1 rad18 strain growth inhibition, stronger effect = higher value
How it was run: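 Read-out is yeast growth inhibition, calculated against vehicle-only controls. The compound was applied to a strain engineered with DNA damage repair alterations.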

[7] = at 5.0 µM (retest, dose inferred, filed as 0.5)
[8] = at 50.0 µM (retest, dose inferred, filed as 5.0)

Measured: growth inhibition

C[CH2][Pb]([CH2]C)([CH2]C)[n]1cnc2ccccc21
inactive: [1]; [7] 4% | [1]; at 50.0 µM 66% | [2]; [7] 2% | [3]; [7] 5% | [4]; [7] -3% | [4]; [8] 62% | [4]; at 50.0 µM 41.8% | [5]; [7] 2% | [6]; [7] 4%
active: [1]; [8] 87% | [2]; [8] 98% | [2]; at 50.0 µM 74% | [3]; [8] 97% | [3]; at 50.0 µM 82.2% | [5]; [8] 97% | [5]; at 50.0 µM 80.3% | [6]; [8] 98% | [6]; at 50.0 µM 79%

ClCCN(CCCl)c1ccc(CNCCCNCc2ccc(N(CCCl)CCCl)cc2)cc1
active: [1]; at 50.0 µM 94.7% | [3]; at 50.0 µM 99.1% | [6]; [8] 98% | [6]; at 50.0 µM 99.2%
inactive: [1]; [7] -1% | [1]; [8] 57% | [2]; [7] -13% | [2]; [8] 7% | [2]; at 50.0 µM 49% | [3]; [7] -12% | [3]; [8] 41% | [4]; [7] -2% | [4]; [8] 37% | [4]; at 50.0 µM 14.8% | [5]; [7] -3% | [5]; [8] 38% | [5]; at 50.0 µM 43% | [6]; [7] 4%

Cc1ccc(C(=O)CCl)o1
inactive: [1]; [7] -114% | [2]; [7] -29% | [3]; [7] -46% | [4]; [7] -54% | [5]; [7] -34% | [6]; [7] -96%
active: [1]; [8] 97% | [1]; at 50.0 µM 98.7% | [2]; [8] 98% | [2]; at 50.0 µM 99.7% | [3]; [8] 94% | [3]; at 50.0 µM 76% | [4]; [8] 77% | [4]; at 50.0 µM 71.4% | [5]; [8] 98% | [5]; at 50.0 µM 99.2% | [6]; [8] 95% | [6]; at 50.0 µM 98.5%

c1ccc([Te][Te]c2ccccc2)cc1
active: [1]; [8] 90% | [3]; [8] 79% | [3]; at 50.0 µM 75% | [4]; at 50.0 µM 71.2% | [6]; [8] 88% | [6]; at 50.0 µM 86%
inactive: [1]; [7] 62% | [1]; at 50.0 µM 17.6% | [2]; [7] 22% | [2]; [8] 68% | [2]; at 50.0 µM 36.2% | [3]; [7] 40% | [4]; [7] 49% | [4]; [8] 63% | [5]; [7] 52% | [5]; [8] 68% | [5]; at 50.0 µM 41.5% | [6]; [7] 56%

CCC[CH2][Sn]1([CH2]CCC)[O]N=Cc2ccccc2[O]1
inactive: [1]; [7] 46% | [2]; [7] 50% | [4]; [7] 62%
active: [1]; [8] 94% | [1]; at 50.0 µM 86.8% | [2]; [8] 97% | [2]; at 50.0 µM 90.5% | [3]; [7] 79% | [3]; [8] 98% | [3]; at 50.0 µM 88.2% | [4]; [8] 97% | [4]; at 50.0 µM 87.1% | [5]; [7] 85% | [5]; [8] 98% | [5]; at 50.0 µM 90.1% | [6]; [7] 73% | [6]; [8] 97% | [6]; at 50.0 µM 88.3%

NC1=C(c2nc(-c3ccccc3)cs2)C(c2ccc(Br)cc2)c2c(c3ccccc3oc2=O)O1 (configuration not stated)
active: [1]; [8] 99% | [2]; [8] 100% | [3]; [8] 99% | [4]; [8] 99% | [5]; [8] 99% | [6]; [8] 99%
inactive: [1]; [7] 5% | [1]; at 50.0 µM 0.8% | [2]; [7] 6% | [2]; at 50.0 µM 29.2% | [3]; [7] 7% | [3]; at 50.0 µM 17.2% | [4]; [7] 3% | [4]; at 50.0 µM 42.4% | [5]; [7] 4% | [5]; at 50.0 µM 28.8% | [6]; [7] 6% | [6]; at 50.0 µM 46.1%

O=C(O)C1C2c3cccc4cccc(c34)C12 (configuration not stated)
active: [1]; [8] 88% | [2]; [8] 72% | [2]; at 50.0 µM 87.6% | [3]; [8] 74% | [4]; [8] 78% | [4]; at 50.0 µM 85.3% | [5]; [8] 86% | [5]; at 50.0 µM 93.2% | [6]; [8] 81% | [6]; at 50.0 µM 83.8%
inactive: [1]; [7] -139% | [1]; at 50.0 µM 44.8% | [2]; [7] -50% | [3]; [7] -56% | [3]; at 50.0 µM 40.4% | [4]; [7] -41% | [5]; [7] -59% | [6]; [7] -112%

C/C(=N\N)C(CN1CCCCC1)C(c1ccccc1)c1c(O)c2ccccc2oc1=O (configuration not stated)
inactive: [1]; [7] 3% | [1]; [8] 3% | [2]; [7] 1% | [2]; [8] 1% | [2]; at 50.0 µM 63.8% | [3]; [7] 3% | [3]; [8] 3% | [4]; [7] 4% | [4]; [8] 4% | [5]; [7] 3% | [5]; [8] 3% | [6]; [7] 8% | [6]; [8] 8%
active: [1]; at 50.0 µM 79.8% | [3]; at 50.0 µM 81.7% | [4]; at 50.0 µM 74% | [5]; at 50.0 µM 76.3% | [6]; at 50.0 µM 80%

ClCCN(CCCl)c1ccc(C=NCCCCN=Cc2ccc(N(CCCl)CCCl)cc2)cc1
inactive: [1]; [7] 3% | [2]; [7] 10% | [2]; [8] 47% | [2]; at 50.0 µM 47% | [3]; [7] 8% | [3]; [8] 62% | [4]; [7] -10% | [5]; [7] -10% | [5]; [8] 3% | [5]; at 50.0 µM 7.15% | [6]; [7] 63%
active: [1]; [8] 82% | [1]; at 50.0 µM 88.8% | [3]; at 50.0 µM 82.8% | [4]; [8] 82% | [4]; at 50.0 µM 88.6% | [6]; [8] 95% | [6]; at 50.0 µM 85.8%
